Measured values published in the antibiotic and cytotoxicity screens of Wong et al. (2023).
About 3,300 (8.5%) of roughly 39,000 compounds were called active. The sample holds actives, similar compounds and a random draw of the others, so the mix is not that of the screen.

system: HepG2; experiment: cytotoxicity call (relative viability < 0.9); conditions: 10 µM

Compound | cytotoxicity call
C[C@H]1CN([C@@H](C)CO)C(=O)c2cc(NS(=O)(=O)c3cccs3)ccc2O[C@H]1CN(C)Cc1ccncc1 | inactive
CO[C@H]1CN(C)C(=O)c2ccc(NC(=O)c3ccccc3)cc2OC[C@H](C)N(C(=O)CN(C)C)C[C@@H]1C | inactive
C[C@@H]1CN([C@@H](C)CO)C(=O)Cc2cc(NC(=O)Cc3cn(C)c4ccccc34)ccc2O[C@H]1CN(C)C(=O)Nc1ccc(C(F)(F)F)cc1 | inactive
C[C@@H]1CN([C@H](C)CO)C(=O)c2cccc(NC(=O)c3nc4ccccc4s3)c2O[C@@H]1CN(C)Cc1ccc(Oc2ccccc2)cc1 | inactive
Cc1cn2c3c(=O)n(C)c(=O)n(C)c3nc2n1CCN1CCOCC1 | inactive
C[C@@H]1CCCCO[C@@H](CN(C)CC2CC2)[C@H](C)CN([C@@H](C)CO)C(=O)c2cc(NC(=O)c3ccccc3)ccc2O1 | inactive
C[C@H]1CN([C@@H](C)CO)C(=O)Cc2cc(NC(=O)Nc3cccc4ccccc34)ccc2O[C@H]1CN(C)C(=O)Nc1ccc(F)cc1 | inactive
O=C(N[C@H]1CC[C@H](CCn2cc(C3(O)CCCC3)nn2)O[C@@H]1CO)C1CCOCC1 | inactive
C[C@@H]1CN([C@@H](C)CO)C(=O)Cc2cc(NC(=O)CCN3CCOCC3)ccc2O[C@@H]1CN(C)S(=O)(=O)c1ccccc1 | inactive
C[C@@H]1CN([C@@H](C)CO)C(=O)c2cc(NS(=O)(=O)c3ccc(F)cc3)ccc2O[C@H]1CN(C)Cc1ccc(-c2ccccc2)cc1 | inactive
C[C@@H]1CN([C@@H](C)CO)C(=O)c2cc(NC(=O)Nc3ccc(C(F)(F)F)cc3)ccc2O[C@@H](C)CCCCO[C@@H]1CN(C)S(=O)(=O)c1ccccc1 | inactive
CCCN(C)C[C@H]1OCCCC[C@@H](C)Oc2ccc(NC(=O)Nc3ccc(C(F)(F)F)cc3)cc2C(=O)N([C@@H](C)CO)C[C@H]1C | active
C[C@H](CO)N1C[C@H](C)[C@H](CN(C)C(=O)c2cccnc2)Oc2cc(C#CC3(O)CCCC3)ccc2S1(=O)=O | inactive
COc1ccc(S(=O)(=O)N(C)C[C@H]2OCCCC[C@@H](C)Oc3ccc(NC(=O)Nc4ccc5c(c4)OCO5)cc3C(=O)N([C@H](C)CO)C[C@@H]2C)cc1 | inactive
C1CC(N2CCNCC2)C1 | inactive
Cc1ccc(S(=O)(=O)N2C[C@H](O)COC[C@@H]3O[C@H](CC(=O)NCc4ccc5c(c4)OCO5)CC[C@H]32)cc1 | active
COc1ccc(-c2cnc3c(c2)C(=O)N([C@@H](C)CO)C[C@@H](C)[C@H](CN(C)C(=O)C2CCOCC2)O3)cc1 | inactive
C[C@H](CO)N1C[C@H](C)[C@H](CN(C)C(=O)Nc2cccc3ccccc23)Oc2ncc(/C=C/c3ccccc3)cc2C1=O | inactive
